Compound activity (PubChem)
A selection: hits, their analogues and other compounds. The true share with any hit is near 0.99%.
L3MBTL1 block: blocks human L3MBTL1; Potency, µM (highest dose often 57.1 µM), without a hit: at the highest dose activity, negative = inhibition, most hits filed as inhibitors; AID 485360; AlphaScreen L3MBTL1–H3K9me1 peptide binding; actives 0.66% (n = 230,000); further: nearly all actives have a fitted effect of over 60% in size
Target sequence (Q9Y468 whole entry, looked up): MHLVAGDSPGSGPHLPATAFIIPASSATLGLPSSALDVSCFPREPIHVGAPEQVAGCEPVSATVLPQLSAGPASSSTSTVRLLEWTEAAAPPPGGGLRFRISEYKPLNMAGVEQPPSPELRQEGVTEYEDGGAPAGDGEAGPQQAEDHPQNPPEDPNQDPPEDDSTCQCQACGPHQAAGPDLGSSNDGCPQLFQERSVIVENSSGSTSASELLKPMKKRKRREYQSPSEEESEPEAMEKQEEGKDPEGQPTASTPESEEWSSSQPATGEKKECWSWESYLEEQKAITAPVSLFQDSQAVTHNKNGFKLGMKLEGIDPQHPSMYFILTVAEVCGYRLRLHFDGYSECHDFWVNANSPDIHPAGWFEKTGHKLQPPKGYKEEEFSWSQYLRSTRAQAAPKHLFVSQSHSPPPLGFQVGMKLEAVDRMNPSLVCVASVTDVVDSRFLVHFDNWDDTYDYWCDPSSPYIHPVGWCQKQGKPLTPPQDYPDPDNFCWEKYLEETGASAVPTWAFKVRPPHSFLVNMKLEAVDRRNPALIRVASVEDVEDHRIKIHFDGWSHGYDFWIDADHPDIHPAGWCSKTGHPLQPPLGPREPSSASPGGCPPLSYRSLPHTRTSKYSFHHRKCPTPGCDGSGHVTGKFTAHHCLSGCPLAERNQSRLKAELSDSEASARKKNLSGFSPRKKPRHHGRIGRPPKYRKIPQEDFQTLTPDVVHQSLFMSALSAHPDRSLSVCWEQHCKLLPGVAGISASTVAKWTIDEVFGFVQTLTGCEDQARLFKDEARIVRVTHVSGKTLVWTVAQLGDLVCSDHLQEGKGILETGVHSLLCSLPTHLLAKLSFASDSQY
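L3MBTL1 50 nM + b-AHA-H3(1-15)K9me1 75 nM, 30 min RT; compound added, 30 min RT; streptavidin donor/Ni-chelate acceptor beads 10 ug/mL each final, 30 min RT dark; AlphaScreen read.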
RECQ1 inh-1: RECQ1 (human) helicase inhibition; P46063; RECQ1 DNA unwinding, red fluorescence kinetic read; Potency, µM (doses to about 57.3 µM), without a hit: at the top dose activity, negative = inhibition, usual class: inhibitors; actives 0.54% (n = 240,000); AID 2549;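 further: plate controls were vehicle for no effect and no enzyme for full effect; nearly all actives have a fitted effect of over 30% in size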
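RECQ1T1 50 nM; forked duplex (20 bp + 30-nt ss tails) 200 nM, ATP 2 mM final; pH 8.0, 2 mM MgCl2, 2.5 ug/ml poly(dI-dC); 15 min compound preincubation; discontinuous kinetic read over 2 h at RT.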
BLM inh: inhibitors of human Bloom syndrome helicase BLM. actives 0.2% (n = 350,000). AID 2528. P54132. Potency, µM (top dose mostly 56.1 µM), inactives show at the highest dose activity change, negative = inhibition, most hits filed as inhibitors. recombinant BLM DNA unwinding, fluorescence dequenching;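 further: plate controls were vehicle for no effect and no enzyme for full effect; nearly all actives have a fitted effect of over 35% in size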
FEN1 inhibitor: human FEN1 inhibition; Recombinant FEN1 flap cleavage, fluorescence, 15 min; AID 588795; actives 0.35% (n = 390,000); Potency, µM (top dose mostly 114 µM), for inactives: top-dose activity change, negative = inhibition, hits mostly inhibitors; further: nearly all actives have a fitted effect of over 65% in size
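Quantitative HTS format: each compound was titrated, incubated with 10 nM nuclease for 15 min at room temperature, then challenged with flap substrate at 50 nM final. Signal change over 15 min gave concentration–effect curves.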
WRN helicase inh: WRN helicase (human) inhibition; Q14191; WRN helicase unwinding, fluorescent forked duplex, kinetic; Potency, µM (highest dose often 114 µM), for the others: at the top dose activity change, negative = inhibition, hits mostly inhibitors; actives 0.46% (n = 360,000); further: nearly all actives have a fitted effect of over 55% in size
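Fluorescence dequenching readout, ex 525 nm/em 598 nm, kinetic mode: forked duplex DNA (100 nM final) with adjacent fluorophore and quencher unwound by WRN (20 nM final) with 2 mM ATP. Compound preincubation 15 min, room temperature.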
RECQ1 inh conf: confirmation of human RECQ1 helicase inhibitors | RECQ1 helicase DNA unwinding, fluorescence | shares compounds with RECQ1 inh-1 | actives 28% (n = 610) | Potency, µM (titrated, usually from 229 µM), without a hit: at the top dose activity change, negative = inhibition, most hits filed as inhibitors | AID 2708; further: nearly all actives have a fitted effect of over 45% in size
ADP FP counter: ADP displacement flagged in RECQ1 inhibitor counter-screen | shares compounds with RECQ1 inh-1 | ADP fluorescence polarization displacement counterscreen | Potency, µM (highest dose often 228 µM), inactives show at the highest dose activity change, negative = inhibition, hits mostly inhibitors | actives 27% (n = 530) | AID 2711; further: nearly all actives have a fitted effect of over 45% in size
RECQ1 inh-2: RECQ1 helicase inhibition confirmed, round 2. shares compounds with RECQ1 inh-1. recombinant RECQ1 DNA unwinding, red fluorescence. Potency, µM (highest dose often 119 µM), inactives show top-dose activity, negative = inhibition, most hits filed as inhibitors. actives 15% (n = 1,100); further: nearly all actives have a fitted effect of over 50% in size
The depositor's hits bear a star; i = inactive; ? = inconclusive; / = no result given; + = active, no number; ! = a repeat was not active; [ ] = dose if it differs, or a comment. The call rests on the fitted dose curve; in most records, active means well fitted curve in the direction sought with a large enough effect; inconclusive means small, poorly fitted or top-dose-only effect, or another doubt; inactive means no such curve, though single readings can be large; an effect the other way counts as inactive or inconclusive. Unless noted, on the % scale 0 is the no-effect control and ±100 the full control effect; potency means the concentration at half of the fitted maximal effect.

SMILES | L3MBTL1 block | RECQ1 inh-1 | BLM inh | FEN1 inhibitor | WRN helicase inh | RECQ1 inh-2 | others
C[C@@](N)(Cc1ccc(O)c(O)c1)C(=O)O | / | 11µM*! | 5% | / | / | / | RECQ1 inh conf=?;ADP FP counter=?
O=c1nc2s/c(=C\c3ccco3)c(=O)n2nc1Cc1ccc(F)cc1 | / | 22µM* | -16% | ? | 50µM* | ? | RECQ1 inh conf=56µM*;ADP FP counter=?
C=CCOC(=O)C1C(=O)CC(C)(O)C(C(=O)OCC=C)C1c1ccc(N(C)C)cc1 (centres undefined) | / | ? | -3% | -2% | 3% | -9%
c1nc(NCCN2CCOCC2)c2cc(-c3ccc4c(c3)OCO4)ccc2n1 | / | i | -4% | / | / | /
COc1cc(/C=N/NS(=O)(=O)c2ccc(C)c([N+](=O)[O-])c2)cc([N+](=O)[O-])c1O | -16% | / | 2% | -21% | -19% | /
Clc1ccc(C[n+]2csc3ccccc32)cc1 | 0% | -7% | 2% | -3% | ? | /
O=C(COC(=O)/C=C/c1cccc(Br)c1)NCc1ccco1 | -10% | / | / | 5% | -1% | /
Cc1ccc(S(=O)(=O)NCC(=O)N(CC(=O)NCC2CCCO2)Cc2ccco2)cc1 (centres undefined) | ? | 22µM* | -28% | 15% | -3%[57.1 µM] | -14%
O=c1c2ccccc2sn1-c1cccc(Cl)c1 | / | / | / | / | 0% | /
CCN(CC)C(=O)CSc1nc2ccc(NC(=O)CSc3nccn3C)cc2s1 | ? | 20µM* | -12% | -12% | -16% | -13% | RECQ1 inh conf=?;ADP FP counter=?
CCC1OC(=O)C[C@@H](O)[C@H](C)[C@@H](OC2OC(C)CC(N(C)C)C2O)[C@@H](CC=O)C[C@@H](C)C(=O)/C=C/[C@]2(C)OC2C1C (some centres undefined) | / | / | 1% | / | / | /
CN(C)CCNC(=O)c1cccc2ccc(-c3ccc(-c4ccccc4)cc3)nc12 | / | / | / | ? | 45% | /
CCOc1ccc(CN(C(=O)/C=C/c2ccco2)C2CCS(=O)(=O)C2)cc1 (centres undefined) | / | / | -10% | -7% | 2% | /
O=C(/C=C/c1ccccc1F)c1ccoc1 | 2% | 0.14µM* | -6% | 5% | -6% | -20% | RECQ1 inh conf=-12%[114 µM];ADP FP counter=6%[91.9 µM]
O=C(O)c1cccc(Cn2c(Cl)c(/C=N/NC(=O)c3cc4ccccc4cc3O)sc2=O)c1 | 35µM* | 4.5µM* | 8.9µM* | 18µM* | 40µM* | / | RECQ1 inh conf=?;ADP FP counter=7%[91.9 µM]
O=C(CCn1nnc2ccccc2c1=O)NCC1CCC(C(=O)O)CC1 (centres undefined) | -1% | -5% | 0% | -3% | 12% | / | RECQ1 inh conf=9%;ADP FP counter=0%
O=c1[nH][nH]c(=O)c2c(NS(=O)(=O)c3ccccc3)cccc12 | 4% | i | -9% | -5% | 2% | /
Cc1cccc(C(=O)NNC(=O)CCn2nnc3ccccc32)c1 | / | 8% | 0% | 1% | -1% | /
Cc1ccc(Nc2nc3c([nH]2)c(=O)n(C)c(=O)n3C)cc1 | -5% | -1% | -2% | 0% | -14% | /
COC(=O)Nc1ccc(S(=O)(=O)N2CCCCC2C(=O)NCc2ccco2)cc1 (centres undefined) | / | -2% | 1% | -1% | -14% | / | RECQ1 inh conf=0%;ADP FP counter=11%
O=C(O)c1ccc(NC(CSCc2ccc(F)cc2)C(=O)O)c([N+](=O)[O-])c1 (centres undefined) | / | 7% | 1% | 2% | -2% | / | RECQ1 inh conf=23%;ADP FP counter=-6%
O=C(O)CCCNC(=O)CCn1nnc2ccccc2c1=O | 4% | -6% | -7% | -5% | -9% | /
O=C1NN(c2ccccc2)C(=O)/C1=C/c1ccc(Sc2ccc(Cl)cc2)o1 | / | ? | -14% | -16% | ? | /
C=C(C)C(=O)c1ccc2c(c1)OCO2 | / | i | 3% | / | / | /
C=C(CCO)C1=CCN(S(=O)(=O)C(C)(C)C)[C@@H]1CCO | / | / | / | 1% | 5% | /
SMILES | L3MBTL1 block | RECQ1 inh-1 | BLM inh | FEN1 inhibitor | WRN helicase inh | RECQ1 inh-2 | others
N#Cc1ccccc1-c1cncnc1NCc1cccnc1 | / | i | 7% | / | / | /
CCCC(=O)Nc1ccc(NCc2ccc(C)s2)cc1 | -2% | / | -4% | 15% | -5% | /
Cc1ccc(/C(C#N)=C\c2ccc(N3CCOCC3)o2)cc1 | -9% | 32µM* | -7% | -3% | -15% | ?
CCn1c(C)c(C2=CCN(S(=O)(=O)c3ccccc3)CC2)c2ccccc21 | -14% | 25µM* | -6% | -9% | -13% | ? | RECQ1 inh conf=50µM*
Cc1cc(=O)c2c(O)c3c(O)cc(=O)c4c3c3c(cc(O)c1c23)C(C)(C)C=4O | / | 1.8µM* | 7.1µM* | / | / | i | RECQ1 inh conf=+;ADP FP counter=0.32µM*
O=C(c1cc(C2CCCCN2S(=O)(=O)c2cccs2)on1)N1CCOCC1 (centres undefined) | / | / | / | / | 4% | /
CCc1ccc2[nH]c(=O)c(CN(Cc3ccccc3OC)Cc3nnnn3Cc3ccco3)cc2c1 | -16% | ? | -8% | -17% | -9% | -19%
Cc1ccc(Sc2ccc(/C=C3/C(=O)NN(c4ccccc4)C3=O)o2)cc1 | / | -22% | -8% | -5% | -11%[11.6 µM] | /
O=C(COC(=O)/C=C/c1ccco1)NCc1ccc2c(c1)OCO2 | -4% | 1.1µM* | -7% | -6% | -8%[11.6 µM] | ? | RECQ1 inh conf=-6%[114 µM];ADP FP counter=6%[91.9 µM]
CN(Cc1ccon1)C(=O)CC1C(=O)NCCN1Cc1ccc(Cl)c(F)c1 (centres undefined) | / | / | -3% | 3% | -29% | /
CN(C)c1ccc(/C=C2\SC(=O)N(CCc3nnc(N)s3)C2=O)cc1 | / | ? | -8% | 2% | -12% | ?
O=C(CCNS(=O)(=O)c1ccccc1)N1CCN(c2ccccc2)CC1 | / | / | -2% | 7% | -5% | /
CCOC(=O)c1cc2c(=O)n3ccccc3nc2n(Cc2ccco2)c1=NC(=O)c1ccc(OC)cc1 | ? | ? | ? | 79µM*! | 0% | -27%
CCn1c(=O)c(=O)[nH]c2cc(C(=O)N3CCN(c4ccccc4F)CC3)ccc21 | 0% | 25µM* | -3% | 3% | -18% | 79µM*
Oc1ccc(/C=C/c2ccnc3ccccc23)cc1 | 5% | -15% | 1% | 2% | 6% | /
COc1ccc(C2CC(c3ccccc3Cl)Nc3ncnn32)cc1OC (centres undefined) | 42% | -2% | 1% | -1% | 4% | /
